Assay results from ChEMBL document CHEMBL4513216, “Probing the Open Global Health Chemical Diversity Library for Multistage-Active Starting Points for Next-Generation Antimalarials” (ACS Infect Dis, 2020).
In all, about 69,000 compounds went through this assay and about 8,600 (12%) showed an effect of 50% or more. Many of the other results were omitted from the sample, so strong results are more common in it than they were.

Test system: Plasmodium berghei
Assay: Screen against P. berghei liver stage (PbLuc), transformed with Luciferase, at 10uM
Format: functional, HepG2
Details: tested at 10 uM

Row | Structure (SMILES) | INHIBITION
1 | CNc1nc(C)c(C(=O)N2CCCCC2CN2CCCCCC2)s1 (stereo not given) | 50%
2 | CN1CCOC(CN(C(=O)CC2CCCC2)c2nccs2)C1 (stereo not given) | 55.5%
3 | Cc1cc(C)n(CCCNC(=O)NCc2c(C)cc(C)[nH]c2=O)n1 | 38.9%
4 | CCC(=O)N1CCN(C(=O)NCCOc2ccc3c(c2)CCC3)CC1 | 30.2%
5 | O=C(C1=CCCC1)N1CCO[C@H]2[C@@H](Oc3ccccn3)CC[C@@H]21 | 30.1%
6 | COCC(=O)N1CCC2(CC1)CN(c1ccsc1)C(=O)CO2 | 64.9%
7 | CSCC1CCN(C(=O)Cn2ncc(N3CCCCC3)cc2=O)CC1 | 40.7%
8 | CN(C)C(=O)N1C[C@H]2CC[C@@H](C1)N(C(=O)c1cccc(N(C)C)c1)C2 | 26.7%
9 | Cc1ccc(NC2CCN(C(=O)c3ccc(Cl)cc3F)CC2)nn1 | 37.9%
10 | O=C(c1cnccn1)N1CCCC2(CCN(Cc3ccsc3)C2)C1 (stereo not given) | -15.2%
11 | CC(NC(=O)CCCN(C)C)c1cn(-c2ccccc2)nn1 (stereo not given) | 21.8%
12 | CS(=O)(=O)N1CCc2c(cccc2NC(=O)CC(F)(F)F)C1 | 0.79%
13 | CCn1c(C2CCCN(Cc3cc(C)cc(C)c3)C2)nn(C)c1=O (stereo not given) | -17.8%
14 | COCC[C@]1(O)CCN(Cc2ccccn2)C[C@H]1C | 18.4%
15 | O=C(c1ccc(F)c(F)c1)N1CCCSCC1CN1CCCC1 (stereo not given) | 25.3%
16 | CNC(=O)c1cc2c(nc1NCC1CC1)CCN(c1ccncn1)CC2 | 32.4%
17 | CCCS(=O)(=O)N1CCC2(CCN(Cc3cccc(F)c3)C2=O)C1 (stereo not given) | 16.8%
18 | Cc1cccc(OCCC(=O)N2CCN(CC(=O)NC3CC3)CC2)c1C | 33.8%
19 | Cc1nn(C)c(Cl)c1C1CCCN1C(=O)c1ccc2c(c1)COC2 (stereo not given) | 7.12%
20 | O=c1cc(N2CCCC2)cnn1CC(F)F | 73.2%
21 | OCCN(Cc1ccncc1)CC1(c2ccc(Cl)cc2)CC1 | 46.2%
22 | Cc1ccc(CN2CCc3ncnc(C4CC4)c3CC2)s1 | 34.8%
23 | CC(C)N1CCc2onc(Cn3cccc3)c2C1 | 4.02%
24 | O=C(N[C@@H]1CN(C2CCCC2)C[C@@H]2CCCO[C@@H]21)c1cnccn1 | -45.5%
25 | CCCC1(CO)CCCN(Cc2ncccn2)C1 (stereo not given) | -36.5%

Row | Structure (SMILES) | INHIBITION
26 | OCc1cccc(CNCc2cccc3c2OCCO3)c1 | -33.4%
27 | Cc1cc(C(=O)N2C[C@@H]3C(CN(C)CCc4ccccn4)[C@@H]3C2)c(C)o1 (stereo not given in full) | 41.5%
28 | CC(C)n1ncc2cc(NC(=O)N3CCC(N4CCCC4)C3)cnc21 (stereo not given) | 53.3%
29 | COc1cc2c(cc1OC)CN(C(=O)NCC1CCCO1)CC2 (stereo not given) | 18.9%
30 | COCc1noc(-c2cc(Cl)c3c(c2)OCO3)n1 | -26.1%
31 | COCCO[C@@H]1CCN(C(=O)c2ccnnc2)[C@H]1Cc1cnn(C)c1 | 53.4%
32 | CNS(=O)(=O)c1cccc(C(C)NCc2ccsc2)c1 (stereo not given) | 36.3%
33 | O=C(NCc1nnc2n1CCC2)c1cn(-c2cccc(Br)c2)nn1 | 35.7%
34 | Cc1ccc2nc(CN3CCC(O)(Cn4ccnc4)CC3)cc(O)c2c1 | 43.4%
35 | CSc1ccc(NS(=O)(=O)c2cnn(C)c2)cn1 | 1.81%
36 | O=C(c1ccco1)N1CC[C@@H]2O[C@H](COCC3CCOCC3)CC[C@@H]21 | -4.99%
37 | CC1(C)CN=C(N2CCN(CCCN3CCOCC3)CC2)S1 | 89.6%
38 | CC(C)NC(=O)N1CCCn2cnc(CO)c2C1 | -3.77%
39 | CS(=O)(=O)CCC(=O)N(Cc1c(F)cccc1F)C1CCCC1 | 55%
40 | Cn1cccc1-c1nnc(C2(c3ccc4c(c3)OCO4)CCOCC2)o1 | 41.8%
41 | O=C(NCC1CCCO1)c1csc(Cc2ccccc2)n1 (stereo not given) | -87.7%
42 | CC1CN(C)CCN1C(=O)c1ccn(-c2ccccc2)n1 (stereo not given) | 63.5%
43 | COc1c(CNCc2ccccc2Cn2ccnc2)c(C)nn1C | 24%
44 | O=C(Nc1cccc(OCc2cccc(F)c2)c1)C1COCCO1 (stereo not given) | -47.4%
45 | Cc1ccc(NC(=O)N2CC(C(=O)NC(C)C)C3(CCOCC3)C2)cc1 (stereo not given) | 80%
46 | CC(C)n1ccnc1C1CCCN(c2ccncc2F)C1 (stereo not given) | 32.1%
47 | O=C(O)CCCC(=O)Nc1cnn(COc2ccc(F)cc2Cl)c1 | 4.52%
48 | CN1CCCN(c2ncnc(N3CCOCC3)c2N)CC1 | 32.2%
49 | CN(Cc1cc(C2CC2)[nH]n1)C(=O)c1ccccc1C1CCNC1 (stereo not given) | 51.3%
50 | Fc1ccccc1CN1CCC[C@H](Cn2nnc(-c3cccs3)n2)C1 | 21.6%

Row | Structure (SMILES) | INHIBITION
51 | Cc1ccc(F)c(C(=O)N2CCC(Nc3ccc(C)nn3)CC2)c1 | -15.5%
52 | CC(Cn1cccn1)Nc1cnc2ccccc2n1 (stereo not given) | 24.2%
53 | CCOC(=O)CC(C)Nc1nc(C(C)(C)C)nc2c1cnn2C (stereo not given) | 46.4%
54 | CCC1CN(CC(=O)NCCOC)CCO1 (stereo not given) | -22.3%
55 | COc1c(C2CCCN2Cc2nc(C3CC3)no2)c(C)nn1C (stereo not given) | 52.3%
56 | CN(C(=O)c1cccc(Cl)c1)C1CCN(c2ccccn2)CC1 | 31.3%
57 | O=C(NCC1CCCN1CCc1ccccc1)NCC1(O)CCC1 (stereo not given) | 19.2%
58 | CNc1cc(N2CCCC2CNCc2csc(C(C)C)n2)ncn1 (stereo not given) | 46.2%
59 | COCc1nc(C(=O)N2CCCC2c2cc(C)no2)cs1 (stereo not given) | -3.2%
60 | COCC1CC2(CCN(Cc3cccnc3)CC2)CN1c1ncccn1 (stereo not given) | 22.2%
61 | c1ccc(-c2nnc([C@H]3CCN(C4CCC4)C3)o2)cc1 | 46.4%
62 | CCC(C)N(Cc1cccnc1)Cc1ccc2c(c1)OCCO2 (stereo not given) | 52.5%
63 | Cc1ccc(CC(=O)N(C)CC2(O)CCCN(c3ccccn3)C2)s1 (stereo not given) | -2.11%
64 | COc1ccc(C(=O)NCC(c2cccn2C)N2CCCC2)c(OC)c1 (stereo not given) | -11.1%
65 | CC(C)c1ncc(Cl)c(C(=O)N2CCN(C3CC3)CC2)n1 | 40.7%
66 | CCNCCc1nc2cc(F)ccc2[nH]1 | 72.3%
67 | OC1CCN(Cc2ccc(CNc3ccc(Cl)cn3)cc2)CC1 | 54.3%
68 | CCc1nn(C)c(Cl)c1CN1C[C@H](NC(=O)CCO)[C@@H](C(C)C)C1 | 14.8%
69 | COC(=O)CN(C(=O)c1ccc(-n2ccnc2)cc1)C1CCCC1 | 0.566%
70 | CNc1cc(CCNC(=O)CC(C)C)nc(-c2ccccn2)n1 | -27.4%
71 | Cc1cc(C)n(CC2CN(CC(=O)Nc3ccncc3)CCO2)n1 (stereo not given) | 44.3%
72 | Cc1cc(C)cc(NS(=O)(=O)c2cc3c(c(C(=O)O)c2)OCCO3)c1 | 57.2%
73 | Cn1ncc2c1C(COCC1CC1)CN(Cc1cccnc1)C2 (stereo not given) | 43.9%
74 | COCCOCCNC(=O)c1ccc(N2CCC(C)=N2)cc1 | 50.1%
75 | COc1ccnc(N2CCN(C(=O)Cc3ccn(C(C)C)n3)CC2)n1 | -47.6%
